Data taken from PubChem BioAssay (NCI).
This is part of a sample that, as a whole, favours compounds with a hit. Of some 83,000 tested, about 20% had one in any assay.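 Cell lines were cultured in 96-well plates, exposed to a single compound concentration, and assessed for percent growth 48 hours later.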 A number with no mark means an inactive call. The source made the active and inactive calls. How the source made its calls: active means growth percent below 10; inactive means the rest.

Experiments:
Assay in all cases: NCI-60 one-dose screen, 48 h (100 = growth as untreated, 0 = no growth, -100 = all killed)
Settings in all cases: 10 µM unless noted
HCT-15 colon = test system: HCT-15 colon
HT29 colon = test system: HT29 colon
SNB-75 CNS = test system: SNB-75 CNS
SNB-19 CNS = test system: SNB-19 CNS
U251 CNS = test system: U251 CNS
PC-3 prostate = test system: PC-3 prostate
SK-MEL-5 melanoma = test system: SK-MEL-5 melanoma
UACC-62 melanoma = test system: UACC-62 melanoma
LOX IMVI melanoma = test system: LOX IMVI melanoma
SK-MEL-28 melanoma = test system: SK-MEL-28 melanoma
SK-MEL-2 melanoma = test system: SK-MEL-2 melanoma
SN12C renal = test system: SN12C renal
UO-31 renal = test system: UO-31 renal
TK-10 renal = test system: TK-10 renal
ACHN renal = test system: ACHN renal
CAKI-1 renal = test system: CAKI-1 renal
A498 renal = test system: A498 renal
CCRF-CEM leukemia = test system: CCRF-CEM leukemia
MOLT-4 leukemia = test system: MOLT-4 leukemia

Row | SMILES | growth (HCT-15 colon) | growth (HT29 colon) | growth (SNB-75 CNS) | growth (SNB-19 CNS) | growth (U251 CNS) | growth (PC-3 prostate) | growth (SK-MEL-5 melanoma) | growth (UACC-62 melanoma) | growth (LOX IMVI melanoma) | growth (SK-MEL-28 melanoma) | growth (SK-MEL-2 melanoma) | growth (SN12C renal) | growth (UO-31 renal) | growth (TK-10 renal) | growth (ACHN renal) | growth (CAKI-1 renal) | growth (A498 renal) | growth (CCRF-CEM leukemia) | growth (MOLT-4 leukemia)
1 | CC[C@H](C)[C@H]1NC(=O)[C@@H](N[C@](C)(O)[C@@H](N)CC(C)C)[C@@H](C)OC(=O)[C@H](Cc2ccc(OC)cc2)N(C)C(=O)[C@@H]2CCCN2C(=O)[C@H](CC(C)C)NC(=O)[C@@H](C)C(=O)[C@H](C(C)C)OC(=O)C[C@@H]1O | 0.591% (active) | -24.6% (active) | -11.1% (active) | -12.5% (active) | -11.8% (active) | 2.33% (active) | -56.9% (active) | -42.9% (active) | -55.9% (active) | -13.6% (active) | -55.8% (active) | -8.75% (active) | -19.9% (active) | -15% (active) | -10.9% (active) | -22.1% (active) | -28.9% (active) | -19% (active) | -24.8% (active)
2 | NCCSC(c1ccccc1)(c1ccccc1)c1ccccc1 | 24.9% | 0.695% (active) | 12.5% | 53.3% | 14.1% | 19.4% | 11.9% | 29.5% | 25.9% | 43% | 25.6% | 23.7% | 42.7% | 54.6% | 46.2% | 15.9% | 24.1% | 2.43% (active) | 3.39% (active)
3 | Clc1ccc([I+]c2ccc(Cl)cc2Cl)c(Cl)c1 | 30.2% | -26.8% (active) | 34% | 87.8% | 6.72% (active) | 9.9% (active) | 104% | 12.3% | 10.5% | 87.3% | 77.4% | 33.3% | -50.8% (active) | -82.4% (active) | 29.6% | 27% | 69.9% | -1.96% (active) | -6.5% (active)
4 | Cc1cc(C)c(S(=O)(=O)N2CCN(c3cc4c(cc3F)c(=O)c(C(=O)O)cn4C3CC3)CC2)c(C)c1 | 55.1% | 28.3% | 36.6% | 66.3% | 19.7% | 67.9% | 54.9% | 76.6% | 29.6% | 69.1% | 90.5% | 13.9% | 16.1% | 86.5% | 51.3% | 67.1% | 63% | 37.3% | 61%
5 | Cn1c(-c2nonc2NC(=O)c2ccc(F)cc2)nc2ccccc21 | 103% | 101% | 100% | 110% | 108% | 101% | 97.2% | 108% | 97.8% | 110% | 112% | 102% | 91.2% | 124% | 112% | 105% | 85.6% | 105% | -1.74% (active)
6 | COc1cc(C(=O)OCCCCCCCCCCC[P+](c2ccccc2)(c2ccccc2)c2ccccc2)ccc1O | 0.0119% (active) | 1.83% (active) | -75.7% (active) | -54.9% (active) | -89.8% (active) | -22.3% (active) | -98.1% (active) | -16% (active) | -97.7% (active) | -66.1% (active) | -32.1% (active) | -70.1% (active) | -8.76% (active) | 8.26% (active) | -1.87% (active) | -73.2% (active) | -0.743% (active) | -32.3% (active) | -50.9% (active)
7 | COc1cc(Cn2c(SCCC(=O)Nc3ccc(F)cc3)nc3ccccc3c2=O)cc(OC)c1OC | 79% | 86.9% | 80.3% | 80.4% | 95.2% | 75.8% | 85% | 76.4% | 90.9% | 99.8% | 81.3% | 82.9% | 53.7% | 101% | 81.9% | 74% | 63.3% | 86.8% | 49%
8 | Nc1c(C(=O)Nc2cccc([N+](=O)[O-])c2)sc2nc3c(cc12)C(O)CCC3 (centres undefined) | 39.9% | 17.4% | 16.9% | 79.9% | 51.4% | 57.2% | 35.1% | 47.3% | 62.8% | 54.9% | 26.2% | 65.8% | 69% | 76.6% | 92.1% | 66.7% | 27.6% | 37.2% | 42.2%
9 | O=[N+]([O-])c1cc(S(=O)(=O)OCC2CO2)ccc1Cl (centres undefined) | 93.4% | 49.7% | 89.9% | 110% | 98.9% | 83.7% | 102% | 111% | 39.1% | 90.1% | 88.4% | 103% | 89.7% | 114% | 98.5% | 104% | 121% | 76.7% | 95.3%
10 | Cc1cc2c(c(=O)o1)C(c1ccc(OC(=O)N3CCOCC3)cc1)C(C#N)=C(N)O2 (centres undefined) | 101% | 104% | 95.6% | 101% | 100% | 103% | 103% | 108% | 96.4% | 110% | 91.3% | 108% | 90.2% | 95.6% | 102% | 95.2% | 106% | 111% | 98.3%
11 | O=Nc1c(-c2c(O)[nH]c3ccc([N+](=O)[O-])cc23)[nH]c2ccc(O)cc12 | 10.3% | 69.2% | -28.1% (active) | 17.5% | 0.602% (active) | 2.12% (active) | -40.9% (active) | -34.4% (active) | -32.4% (active) | -11% (active) | -55% (active) | 23.7% | -1.14% (active) | 49.9% | -25.8% (active) | -14.3% (active) | -24.5% (active) | 0.486% (active) | 2.17% (active)
12 | CC(=O)Nc1ccc(S(=O)(=O)N2C(=O)CCC2C(=O)Nc2ccc(Br)cc2)cc1 (centres undefined) | 7.48% (active) | 21.4% | 59% | 46.1% | 22.2% | 17% | 17.6% | 15.3% | 6.05% (active) | 50.2% | 36.1% | 49.9% | 21.9% | 63.6% | 45.3% | 32.3% | 16.8% | 2.98% (active) | 5.48% (active)
13 | CC(=O)Nc1nc(C(=O)N2N=C(C)/C(=C/c3ccccc3)C2=O)cs1 | 105% | 97.5% | 95.5% | 103% | 104% | 97.7% | 108% | 114% | 98.7% | 121% | 94.6% | 109% | 80.9% | 107% | 99.9% | 98.9% | 120% | 98.7% | 95.8%
14 | CN1C(=O)[C@H]2c3c1cccc3[C@@]13NC(=O)O[C@H]1[C@H](CCC3(C)C)C2(C)C | 93.6% | 100% | 81.1% | 90.7% | 103% | 84.6% | 98.1% | 85.4% | 100% | 109% | 92.8% | 93.3% | 84.6% | 87.2% | 94.2% | 94.4% | 107% | 94.5% | 79.4%
15 | Cc1sc(N=Nc2ccc(N(C)C)cc2)[n+]([O-])c1C | 100% | 103% | 82.5% | 99.5% | 99% | 95.2% | 99% | 99.2% | 102% | 102% | 114% | 96.7% | 82.4% | 104% | 104% | 110% | 88.1% | 104% | 103%
16 | COc1cc2nc(Cl)nc(NCCO)c2cc1OC | 99% | 110% | 86.1% | 104% | 96.5% | 93.4% | 102% | 108% | 97.7% | 112% | 125% | 104% | 94.8% | 103% | 98.3% | 111% | 79.7% | 98.8% | 101%
